Our source for the growth values is PubChem BioAssay (NCI).

Each structure is given as a SMILES string. Compounds without any hit were thinned out: in the full panel of roughly 83,000, 20% have a hit.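 Activity criterion: percent growth below 10, measured after cells in 96-well plates were exposed to a single compound concentration for 48 hours.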 Unmarked numbers belong to inactive results. Calls of active or inactive are those of the source.

For this test, the system named is TK-10 renal. As to the kind of experiment: NCI-60 one-dose screen, 48 h (100 = growth as untreated, 0 = no growth, -100 = all killed). Conditions: 10 µM unless noted.
`COc1cc(-c2nnc(SCc3ccc(O)c4ncccc34)n2-c2ccccc2)cc(OC)c1OC`: the growth was 15.2%. As for `CN1c2ccccc2Sc2cc(C=C(C#N)C#N)ccc21`, the figure is 111%; as for `CC(=O)N(C)C1CCc2c(sc(NC(=O)c3ccc(C(C)(C)C)cc3)c2C(N)=O)C1` (stereo not given), 106%; as for `COc1cc(/C=N/NC(=O)c2cn(C3CC3)c3c(OC)c(N4CC5CCCNC5C4)c(F)cc3c2=O)ccc1O` (stereo not given), 119%.

As to `CC1(C)[C@@H](O)CC[C@]2(C)[C@H]3CC[C@@H]4[C@H]5[C@H](C(=O)/C=C\c6ccc([N+](=O)[O-])cc6)CC[C@]5(O)CC[C@@]4(C)[C@]3(C)CC[C@@H]12`, the growth is 123%. As for `CCCCCc1ccc(S(=O)(=O)Nc2cccc(-c3csc(NC(=O)CN4CCN(C)CC4)n3)c2)cc1`, the figure is 115%; as for `O=S(=O)(NCCNc1nccc(-n2cnc3ccccc32)n1)c1ccc(Br)cc1`, 103%. As for `COc1ccccc1-n1cc(C#N)c(N)c1C(=O)c1ccc(Br)cc1`, the figure is 111%; as for `COc1cc2oc(-c3cccc(C(=O)N[C@@H](CC(C)C)C(=O)OC(C)(C)C)c3)cc(=O)c2c(OC)c1OC`, 95%.

With `CC1(C)CC[C@]23CC[C@]4(C)[C@H](CC[C@@H]5[C@@]6(C)CCCN(CO)C(C)(C)[C@@H]6CC[C@]54C)[C@H]2[C@H]1OC3`, the growth is 129%.

Consider `CCOC(=O)c1c(NC(=O)c2ccccc2C(F)(F)F)sc2c1CCC(=O)C2`, for which the growth is 91.1%. `COc1ccc(N2C(=O)c3cc(Cl)ccc3NC2SCc2ccccc2)cc1` (stereo not given): the growth was 96.2%. As for `CCCCCc1ccc(S(=O)(=O)Nc2cccc(-c3csc(NC(=O)CNCCN(C)C)n3)c2)cc1`, the figure is 112%; as for `O=C1CCCc2nc(Nc3ccc(S(=O)(=O)Nc4ccc([N+](=O)[O-])cc4)cc3)ncc21`, 105%; as for `Clc1nc2ccccc2nc1-c1nnc(C2CCCCC2)o1`, 105%. For the compound `Cc1ccc(C2=NN(C)C(=O)C3(CCCC3)C2)cc1`, the growth was 97.3%.

For the compound `O=C1[C@H]2Cc3c([nH]c4ccccc34)[C@@H](c3c(Cl)cccc3Cl)N2C(=O)CN1C1CCN(CC2CCCCC2)CC1`, the growth was 142%. As for `NC(=O)c1cccc(-n2ccc3cc(NC(=O)Nc4ccc(N5CCOCC5)c(C(F)(F)F)c4)ccc32)n1`, the figure is -7.65% (active). As for `COc1ccc(N2CCN(C3=C(Cl)C(=O)C(C)=C(C)C3=O)CC2)cc1`, the figure is 123%; as for `C=C(C=O)[C@@H]1CC[C@]2(C)[C@H](C(=O)C=C3[C@H]4C[C@](C)(C(=O)OC)CC[C@]4(C)CC[C@]32C)[C@@]1(C)CCC#N`, 48.9%; as for `CCOc1ccc(C(=O)Nc2ncc(Cc3ccc(F)cc3)s2)cc1`, 57.9%.

With `Cc1ccc(-c2cc3nc(C(Cl)Cl)nc(-c4cccs4)n3n2)cc1`, the growth was 141%.

As to `CCOC(=O)c1c(N)c(C#N)cn1-c1cc(OC)c(OC)c(OC)c1`, the growth was 99.5%.

With `CC(=O)C1=C(C)NC(NNC(N)=S)=NC1c1ccccc1` (stereo not given), the growth is 56.8%. As for `NS(=O)(=O)c1ccc(Nc2nc(N/N=C/c3ccccn3)nc(Nc3ccccc3)n2)cc1`, the figure is 2.56% (active); as for `Oc1cccc2ccc(-c3nnc(SCc4ccc(O)c5ncccc45)o3)nc12`, 27.9%; as for `O=C1CCCC2=C1C(c1c[nH]c3ccc(Br)cc13)Cc1cc(Br)ccc1N2` (stereo not given), 94.8%. On to `COC(=O)c1[nH]nc2c1C1(C(=O)N(C)c3ccccc31)C(C#N)=C(N)O2` (stereo not given), for which the growth is 102%.

For the compound `CC1=NC2=NC(=O)/C(=C3/N=C(C)C=C(c4ccccc4)N3N)NN2C(c2ccccc2)=C1`, the growth was 168%. Regarding `Nc1cc(-c2c[nH]c3ccc(Br)cc23)nc2cc(-c3c[nH]c4ccc(Br)cc34)nn12`, the growth is 35.7%. As for `O=S(=O)(NCCNc1nccc(-n2cnc3ccccc32)n1)c1ccc(Cl)cc1`, the figure is 101%. As for `COc1ccc(Cn2cc3c(c2-c2cc(OC)c(OC)c(OC)c2)CCc2c(CN4CCOCC4)noc2-3)cc1`, the figure is 90.1%; as for `CN(C)CCN(C)c1ccc2ncc(C#Cc3cncc(C(=O)Nc4ccc(CN5CCN(C)CC5)c(C(F)(F)F)c4)c3)n2n1`, 134%; as for `CCO/C=N/C1=C(C#N)C(c2ccc(F)cc2)c2sc3c(CC)cccc3c2O1` (stereo not given), 63.9%. As for `COc1ccc(/C=C/C(=O)c2cccc(NC(=O)CSc3nc4ccccc4c(=O)n3-c3ccccc3)c2)cc1OC`, the figure is 125%.
